From PubChem BioAssay AID1159580 (chemical genetic matrix, 2015)
Out of some 5,500 compounds screened, about 2,000 (36%) were called active. About 18% were inconclusive and are not listed. No stated cut-off is given here; in the data, active means normalized growth mostly below about 0.91 (no sharp cut-off); inconclusive means no clear call, values can overlap the other calls; inactive means mostly above about 0.92. The list shows a part of the results.

Test: chemical genetic growth profiling, strain panel (AID 1159580);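 further: tested at 20 µM; growth read once vehicle control cultures reached saturation at 30 °C; 1 = growth at the plate median or of vehicle wells; lower values mean less growth of the strain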
Details: S. cerevisiae deletion strains, growth OD

Measured: normalized growth

Nc1ccccc1C(=O)N/N=C\c1cc(Cl)cc(Cl)c1O
inactive: locus YAR019C, strain CDC15, hits give low values 0.968 | locus YBL105C, strain PKC1, hits give low values 0.958 | locus YBR135W, strain CKS1, hits give low values 0.97 | locus YBR136W, strain MEC1, hits give low values 0.962 | locus YBR160W, strain CDC28, hits give low values 0.968 | locus YDL017W, strain CDC7, hits give low values 0.963 | locus YDL028C, strain MPS1, hits give low values 0.964 | locus YDL101C, strain DUN1, hits give low values 0.97 | locus YDL108W, strain KIN28, hits give low values 0.965 | locus YDL132W, strain cdc53, hits give low values 0.954 | locus YDL214C, strain PRR2, hits give low values 0.758 | locus YDR052C, strain DBF4, hits give low values 0.959 | locus YDR054C, strain cdc34, hits give low values 0.955 | locus YDR226W, strain ADK1, hits give low values 0.957 | locus YDR477W, strain SNF1, hits give low values 0.694 | locus YER133W, strain GLC7, hits give low values 0.76 | locus YFL009W, strain cdc4, hits give low values 0.949 | locus YFL029C, strain CAK1, hits give low values 0.966 | locus YFR003C, strain YPI1, hits give low values 0.962 | locus YFR019W, strain FAB1, hits give low values 0.838 | locus YFR028C, strain CDC14, hits give low values 0.948 | locus YGR040W, strain KSS1, hits give low values 0.777 | locus YHR082C, strain KSP1, hits give low values 0.682 | locus YIL147C, strain SLN1, hits give low values 0.963 | locus YJL128C, strain PBS2, hits give low values 0.972 | locus YJR016C, strain ILV3, hits give low values 0.976 | locus YJR066W, strain TOR1, hits give low values 0.546 | locus YKL193C, strain SDS22, hits give low values 0.967 | locus YLR403W, strain SFP1, hits give low values 0.669 | locus YMR001C, strain CDC5, hits give low values 0.956 | locus YMR277W, strain FCP1, hits give low values 0.958 | locus YNL006W, strain LST8, hits give low values 0.967 | locus YNL161W, strain CBK1, hits give low values 0.967 | locus YNL207W, strain RIO2, hits give low values 0.948 | locus YNL222W, strain SSU72, hits give low values 0.967 | locus YOL078W, strain AVO1, hits give low values 0.969 | locus YOR329C, strain SCD5, hits give low values 0.97 | locus YPL031C, strain PHO85, hits give low values 0.688 | locus YPL209C, strain IPL1, hits give low values 0.969 | locus YPR025C, strain CCL1, hits give low values 0.967 | locus YPR106W, strain ISR1, hits give low values 0.96 | locus YPR111W, strain DBF20, hits give low values 0.946 | strain NNK1, hits give low values 0.939 | strain TSCII, hits give low values 0.962
active: locus YER123W, strain YCK3, hits give low values 0.435 | locus YGR052W, strain FMP48, hits give low values 0.325 | locus YGR092W, strain DBF2, hits give low values 0.13 | locus YHR030C, strain SLT2, hits give low values 0.657 | locus YHR079C, strain IRE1, hits give low values 0.485 | locus YHR205W, strain SCH9, hits give low values 0.564 | locus YJL095W, strain BCK1, hits give low values 0.425 | locus YJL157C, strain FAR1, hits give low values 0.685 | locus YJR066W, strain TOR1 (second series), hits give low values 0.404 | locus YKL048C, strain ELM1, hits give low values 0.579 | locus YKL067W, strain YNK1, hits give low values 0.649 | locus YKL101W, strain HSL1, hits give low values 0.301 | locus YKL203C, strain TOR2, hits give low values 0.65 | locus YLR113W, strain HOG1, hits give low values 0.434 | locus YLR133W, strain CKI1, hits give low values 0.586 | locus YML070W, strain DAK1, hits give low values 0.494 | locus YMR205C, strain PFK2 (second series), hits give low values 0.527 | locus YNL020C, strain ARK1, hits give low values 0.516 | locus YNL183C, strain NPR1, hits give low values 0.43 | locus YNL307C, strain MCK1 (second series), hits give low values 0.27 | locus YOL136C, strain PFK27, hits give low values 0.588 | locus YOR061W, strain CKA2, hits give low values 0.491 | locus YOR119C, strain RIO1, hits give low values 0.696 | locus YOR231W, strain MKK1, hits give low values 0.393 | locus YPL153C, strain RAD53, hits give low values 0.583 | locus YPL204W, strain HRR25, hits give low values 0.655 | locus YPL256C, strain CLN2, hits give low values 0.456
